Screens (PubChem)
Cycloheximide cs: Cycloheximide Counterscreen for Small Molecule Inhibitors of Shiga Toxin | cell reporter, cycloheximide protein synthesis inhibition counterscreen | max response, % | 300,000 compounds, 12% hits; in the data active = max response mostly above about 13%, no sharp cut-off; inactive = mostly below about 14%; note: read at 38.3 µM for the half of the compounds with a filed dose; 0% is about no effect
Sm TGR block: qHTS Assay for the Inhibitors of Schistosoma Mansoni Peroxiredoxins | 360,000 compounds, 3% hits | purified TGR, DTNB reduction, TNB absorbance 405 nm | AID 485364, 2010 | Potency, µM (titrated, usually from 114 µM), for inactives: at the top dose activity change, negative = inhibition, most hits filed as inhibitors; note: potency is the fitted concentration of half-maximal effect; % is set by controls: 0 for no effect and ±100 for the full control effect; nearly all actives have a fitted effect of over 60% in size
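TGR 20 nM + NADPH 100 uM (dispensed conc.), cpd preinc 15 min RT; start with NADPH (500 uM addition) then DTNB (15 mM addition). Kinetic TNB absorbance, 405 nm filter. Four-parameter Hill fit across titration.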
FBPA Giardia inh: qHTS Assay for Inhibitors of Fructose-1,6-bisphosphate Aldolase from Giardia Lamblia; Potency, µM (series often up to 59.6 µM), without a hit: at the top dose activity, negative = inhibition, actives largely listed as inhibitors; 290,000 compounds, 0.71% hits; A8B2U2; purified Giardia FBPA; note: potency is the fitted concentration of half-maximal effect; % is set by controls: 0 for no effect and ±100 for the full control effect; nearly all actives have a fitted effect of over 55% in size
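40 nM FBPA preincubated 10 min at RT with compound (up to 57.5 uM final), then substrate plus GAPDH/TPI/NAD/arsenate coupling and diaphorase/resazurin added. Fluorescence read after 20 min at RT, 525/598 nm.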
Shiga inhibitor: A qHTS for Small Molecule Inhibitors of Shiga Toxin; inhibition, % at 38.7 µM; 290,000 compounds, 9.2% hits; AID 2315, 2010; Vero cells, Shiga toxin protein synthesis inhibition reporter; in the data active = inhibition mostly above about 28%, no sharp cut-off; inactive = mostly below about 43%; note: 0% is about no effect
Tb PYK inh: qHTS of Trypanosoma Brucei Inhibitors; TbPYK enzyme, Kinase-Glo Plus ATP luminescence, 45 min; 410,000 compounds, 0.12% hits; AID 624173, 2012; Potency, µM (highest dose often 76.8 µM), inactives show top-dose activity, negative = inhibition, usual class: inhibitors; note: potency is the fitted concentration of half-maximal effect; % is set by controls: 0 for no effect and ±100 for the full control effect; nearly all actives have a fitted effect of over 50% in size
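Assay buffer: 50 mM TEA pH 7.2, 100 mM KCl, 10 mM MgCl2, 0.05% BSA, 0.01% Tween-20. Pyruvate kinase from T. brucei plus substrate met compound, then ADP (130 uM final). Luminescence was read post 45 min RT.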
LmPK inh: qHTS Assay for Inhibitors of Leishmania Mexicana Pyruvate Kinase (LmPK). Q27686. purified LmPK, Kinase-Glo ATP luminescence, 1 h. Potency, µM (highest dose often 57.5 µM), for the others: at the top dose activity change, negative = inhibition, usual class: inhibitors. 290,000 compounds, 0.37% hits. AID 1721, 2009; note: potency is the fitted concentration of half-maximal effect; % is set by controls: 0 for no effect and ±100 for the full control effect
Target sequence (Q27686 whole entry, looked up): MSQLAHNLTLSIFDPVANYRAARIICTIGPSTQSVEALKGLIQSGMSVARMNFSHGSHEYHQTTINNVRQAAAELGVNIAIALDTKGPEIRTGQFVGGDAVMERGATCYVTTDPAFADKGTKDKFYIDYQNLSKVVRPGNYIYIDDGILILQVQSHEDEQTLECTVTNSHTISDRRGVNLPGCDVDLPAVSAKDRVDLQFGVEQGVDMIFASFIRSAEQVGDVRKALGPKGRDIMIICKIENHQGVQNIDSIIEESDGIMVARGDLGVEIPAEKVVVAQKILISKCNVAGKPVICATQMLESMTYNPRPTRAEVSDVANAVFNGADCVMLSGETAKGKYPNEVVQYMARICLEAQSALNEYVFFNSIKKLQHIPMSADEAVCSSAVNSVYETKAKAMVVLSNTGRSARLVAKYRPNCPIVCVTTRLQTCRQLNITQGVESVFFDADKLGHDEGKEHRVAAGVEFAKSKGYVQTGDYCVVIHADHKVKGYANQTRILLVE
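Purified LmPK (0.1 nM) with 0.5 mM PEP and 0.1 mM ADP in imidazole buffer pH 7.2 with MgCl2/KCl, 1 h at room temperature. ATP formed was read by luciferase luminescence and normalized to no-enzyme and uninhibited controls.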
The depositor's hits bear a star; ? = inconclusive; nt = no result shown; [ ] = dose if it differs, or a comment. This excerpt belongs to a sample that is enriched for hits. Unless noted, calls come from the whole dose curve; as a rule, active = well fitted curve in the direction sought with a large enough effect; inconclusive = small, poorly fitted or top-dose-only effect, or another doubt; inactive = no such curve, though single readings can be large; an effect the other way counts as inactive or inconclusive.

SMILES	Cycloheximide cs	Sm TGR block	FBPA Giardia inh	Shiga inhibitor	Tb PYK inh	LmPK inh
Cc1cccc(NC(=S)NCc2cccs2)c1C	22.1*	-15.2%	2.7%	-12.6	4.1%	1.5%
CC1CN(C(=O)CCC(=O)Nc2cc(F)ccc2F)c2ccccc2S1 (stereo not given)	nt	2.4%	nt	nt	-1.0%	nt
O=C(N/N=C/C=C/c1ccccc1)c1cccnc1	-1.2	-1.3%	?	29.9*	2.8%	-12.2%
Cc1nnc(SCC(=O)Nc2ccccc2F)n1Cc1ccco1	7.0	2.0%	-0.4%	11.6	-1.8%	2.4%
CC(C)c1onc(C(=O)NCc2ccc(Cl)cc2)c1[N+](=O)[O-]	0.5	-9.1%	3.7%	-27.4	4.5%	-1.9%
Cc1nn(S(=O)(=O)c2ccc(Br)cc2)c(C)c1S(=O)(=O)N1CCCCCC1	nt	48.1%	nt	nt	-5.8%	nt
CC(C)(C)C(=O)N1CCN(c2nc3ccc(Br)cc3s2)CC1	23.4*	-10.1%	nt	30.7*	3.7%	-8.4%
c1ccc2c(c1)Cn1nc(Cc3nc4c(s3)CCCC4)nc1-2	34.8*	1.9%	-13.3%	74.2*	-15.3%	-1.4%
COC(=O)Cc1ccc(NC(=S)N2CCCC(C)C2)cc1 (stereo not given)	40.6*	2.3%	-7.4%	11.0	1.8%	9.6%
Cc1ccc2cc(CNC(C)(C)C)c(=O)[nH]c2c1	17.6*	-17.6%	-12.5%	-5.3	2.3%	2.5%
O=C(Nc1ccccc1C(=O)O)c1ccccc1	2.2	0.3%	-1.5%	-7.5	3.6%	9.3%
Nc1c(C(=O)NC2CCCCC2)nsc1C(=O)OCC(=O)NC1CCCCC1	-2.1	6.0%	-1.7%	-0.7	1.6%	2.9%
Cc1ccccc1-n1c(C)cc(/C=N/NC(=O)c2ccncc2)c1C	35.8*	-0.7%	-0.6%[12.9 µM]	67.9*	-4.4%	0.7%
O=C(N/N=C\c1cccc(F)c1)c1ccc(-c2ccccc2)cc1	21.1*	-4.0%	nt	26.1	-1.2%	-2.1%
CCN1C(=O)C2(C(C(=O)c3ccc(C)o3)=C(O)C(=O)N2CCCN2CCOCC2)c2ccccc21 (stereo not given)	2.4	50.1µM*	-16.5%	6.7	-14.4%	-7.6%
CC(=Nc1ccccc1N)c1c(O)n(C)c(=O)[nH]c1=O	50.0*	-35.6%	0.9%	75.9*	-2.2%	0.8%
COc1cc(/C=C/C(=O)O)cc(S(=O)(=O)N(C)CCO)c1OC	-0.6	13.0%	5.6%	-12.8	-8.4%	14.7%
CN(C)S(=O)(=O)c1cc(NC(=O)CN2CCc3ccccc32)ccc1Cl	29.9*	44.7µM*	-29.1%	28.0	-6.6%	13.4%
O=C(O)CCCCCNS(=O)(=O)c1cccc2c1C(=O)c1ccccc1C2=O	8.2	50.1µM*	?	13.2	8.7%	0.6%
CC(C)(C)C(=O)C(Cl)C(=O)Nc1ccccc1 (stereo not given)	-1.4	22.4µM*	3.6%	-4.1	-9.2%	-2.2%
C#CCOCCOCCOCCNc1nc(N2CCN(C(=O)CCCCCCCCCCNC(=O)[C@H]([C@@H](C)CC)n3cc(CCCCCN)nn3)CC2)nc(N2CCN(C(=O)CCCCCCCCCCNC(=O)[C@H](CO)n3cc(CCCCCN)nn3)CC2)n1	nt	?	nt	nt	-6.9%	nt
Cc1cc(C)n(Cc2nc3ccccc3n2C)n1	-1.6	-18.3%	-0.2%	11.3	7.0%	0.0%
C[C@H](NC(=O)c1ccccc1Cl)C(=O)OCC(=O)N1CC2(C)CC1CC(C)(C)C2 (stereo not given in full)	12.1*	0.5%	-2.7%	8.2	5.9%	-3.5%
CCOc1ccc(OCCN2C(=O)c3ccccc3C2=O)cc1	-4.0	0.7%	nt	-19.0	0.7%	-10.8%
CCN1C(=O)[C@H]2[C@@H](c3ccc(-c4ccc(OC)cc4)c(OC)c3)N[C@@](CC(C)C)(C(=O)OC)[C@H]2C1=O	nt	nt	nt	nt	-0.4%	nt
SMILES	Cycloheximide cs	Sm TGR block	FBPA Giardia inh	Shiga inhibitor	Tb PYK inh	LmPK inh
CCCCN1CN=C(Nc2nc3ccccc3o2)NC1	61.8*	8.6%	-3.5%	116.2*	0.0%	-1.3%
CCn1ncc(Cl)c1C(=O)Nc1ccc2c(c1)CCC2	36.9*	-1.1%	-2.7%	134.0*	nt	-2.2%
COc1cc(-c2nc3ncccn3c2Nc2ccc(C)cc2C)ccc1O	nt	-0.6%	nt	nt	-11.0%	nt
O=C(O)Cc1sc(NCCc2ccccc2)nc1-c1ccc(F)cc1	8.9	-3.1%	1.5%	34.2	-2.8%	0.8%
CCN(CC)c1ncnc2c1ncn2[C@H]1CN(Cc2ccccc2)C[C@@H](COC(C)=O)O1	nt	nt	nt	nt	3.5%	nt
c1ccc(Oc2ccccn2)cc1	nt	nt	nt	nt	-17.2%	nt
CC(=O)[C@@]1(O)CC[C@@H]2[C@@H]3CCC4=CC(=O)CC[C@]4(C)[C@]3(F)[C@@H](O)C[C@@]21C	nt	nt	nt	nt	0.0%	nt
O=C(CSc1oc(-c2ccco2)nc1S(=O)(=O)c1ccc(Br)cc1)c1ccc(Cl)cc1	nt	-12.9%	nt	nt	-14.7%	nt
CCn1c2cc(C)sc2c2cnn(Cc3ccccc3F)c(=O)c21	16.4	nt	nt	-4.5	nt	nt
Cc1ccc(S(=O)(=O)CCC(=O)N2CCN(c3ccc(Cl)cc3)CC2)cc1	-1.6	12.6µM*	1.1%	14.4	-1.8%	5.5%
Cc1cc(=O)oc2ccc(OCC(=O)NCc3ccco3)cc12	9.0	0.0%	1.9%	-14.6	nt	-2.1%
CS(=O)(=O)N1CCC[C@@]2(CCN(C(c3ccccc3)c3ccccc3)C2)C1	nt	nt	0.6%	nt	1.4%	nt
COC(=O)NC(c1ccccc1)[C@@]1(C(=O)OC)CCCC1=O (stereo not given in full)	nt	nt	1.1%[12.9 µM]	nt	nt	nt
CCCS(=O)(=O)NC(=O)C1(C)CCN(C(=O)c2cncc(Br)c2)C1 (stereo not given)	nt	nt	nt	nt	-1.7%	nt
COc1cccc(NC(=O)C(=O)NCCC2CCCCN2S(=O)(=O)c2ccccc2)c1 (stereo not given)	nt	-10.8%	nt	nt	-2.5%	nt
CCCCC(=O)Nc1cc(C)c(NC(=O)c2cccs2)cn1	-1.5	1.3%	0.9%	-19.1	2.1%	-0.4%
CC(=O)Oc1ccc(C(=O)Nc2ccc(C3(C#N)CCCC3)cc2)cc1	12.1*	-7.5%	6.1%	15.7	1.0%	-3.8%
Cc1ccc(CCN2CC(C(=O)NC3CCCCC3)CC2=O)cc1 (stereo not given)	29.9*	0.1%	4.3%	3.5	6.5%	-0.3%
CCN(CC)C(=O)Cn1c(=O)n(CC(=O)N2CCCCC2)c(=O)c2sccc21	-1.7	-1.5%	nt	-8.5	-7.4%	-0.5%
CO/N=C/C(NC(=O)c1ccc(C(F)(F)F)cc1)C(=O)OC (stereo not given)	23.2*	0.0%	-15.6%	47.7	-5.4%	-23.7%
CCCCOc1ccc(C(C)NC(=O)c2cccc(Nc3nc4ccccc4n4nnnc34)c2)cc1 (stereo not given)	nt	-0.9%	nt	nt	1.3%	nt
COc1cccc(CNC(=O)c2nnn(CC(=O)Nc3cccc(C)c3)c2N)c1	1.5	1.8%	-6.3%	-2.7	1.2%	1.5%
CCN(Cc1ccc(OC)c(F)c1)C(=O)CCl	7.5	11.2µM*	0.4%	5.4	0.4%	7.6%
C/C(N)=C(/C#N)C(=O)COC(=O)COc1ccc(Cl)cc1	-1.4	4.5%	-1.1%	2.9	-3.5%	-1.4%
